Source: PubChem
NOMO-1 viab: NOMO-1 AML cell viability reduction, primary screen, STK33 inhibitor project, CellTiter-Glo luminescence. NOMO-1 AML viability, 72 h. inhibition, % (no concentration beside the values). 7.5% of 37,000 active. AID 2330, 2010; in the data active = inhibition above about 80%; inconclusive = no clear call, values can overlap the other calls
mut p53 react: mutant p53 pathway re-activators, primary screen, cell-based, SW480, luciferase, single point, HTS; activation, % at 9.98 µM; SW480 PUMA-promoter luciferase, p53 mutant reactivation; 1.5% of 28,000 active; in the data active = activation above about 52%; inconclusive = no clear call, values can overlap the other calls
STK33 inh: STK33 kinase inhibitors, primary screen, biochemical, luminescence, ADP-Glo, MBP substrate. 0.44% of 27,000 active. inhibition, % at 12.5 µM. AID 2322, 2010. Serine/threonine-protein kinase 33 (Homo sapiens), Q9BYT3; in the data active = inhibition above about 20%; inconclusive = no clear call, values can overlap the other calls
Target sequence (Q9BYT3 whole entry, looked up): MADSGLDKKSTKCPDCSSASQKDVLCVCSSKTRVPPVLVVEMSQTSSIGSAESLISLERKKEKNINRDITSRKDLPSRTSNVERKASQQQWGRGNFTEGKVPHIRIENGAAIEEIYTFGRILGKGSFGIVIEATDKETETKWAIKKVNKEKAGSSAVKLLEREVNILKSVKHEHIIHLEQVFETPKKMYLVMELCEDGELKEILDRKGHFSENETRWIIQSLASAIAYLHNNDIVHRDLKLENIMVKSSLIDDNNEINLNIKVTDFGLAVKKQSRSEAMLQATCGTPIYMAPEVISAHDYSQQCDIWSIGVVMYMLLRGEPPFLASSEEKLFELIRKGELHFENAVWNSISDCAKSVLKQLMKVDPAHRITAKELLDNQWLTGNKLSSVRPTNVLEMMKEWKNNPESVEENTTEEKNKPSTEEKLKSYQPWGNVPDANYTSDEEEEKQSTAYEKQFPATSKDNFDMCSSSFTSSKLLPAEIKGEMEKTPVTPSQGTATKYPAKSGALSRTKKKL
ID4 binder: binders of human ID4 protein, primary screen, biochemical, small molecule microarray, single point | Flag-ID4 binding, fluorescence F/B | calls only | 1.2% of 31,000 active | AID 624137, 2012; call rule not given here;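 also: a binder raises fluorescence above local background on the spot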
Target sequence (P47928 whole entry, looked up): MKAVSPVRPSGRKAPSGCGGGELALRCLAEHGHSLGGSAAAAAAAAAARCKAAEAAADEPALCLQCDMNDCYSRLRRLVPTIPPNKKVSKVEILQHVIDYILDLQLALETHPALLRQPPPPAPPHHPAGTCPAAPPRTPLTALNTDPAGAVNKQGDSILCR
Each line names hits and unclear results; the compound was inactive in the other large screens; ! = not confirmed by another sample. The full list was thinned out, with hits kept by preference.

COc1ccccc1CNC(=O)c1cc(-c2ccccn2)nc2c(Cl)cccc12	NOMO-1 viab 92
CN(C)C(=O)C(CCN1CCC(O)(c2ccc(Cl)cc2)CC1)(c1ccccc1)c1ccccc1	NOMO-1 viab 138! (no result: mut p53 react)
COc1ccc(NC(=O)Nc2ccc3c(c2)CC(=O)N([C@@H](C)CO)C[C@H](C)[C@@H](CN(C)Cc2ccc(Oc4ccccc4)cc2)O3)cc1	NOMO-1 viab 118.6 (no result: mut p53 react, ID4 binder)
COc1ccc(S(=O)(=O)Nc2ccc3c(c2)CC(=O)N([C@@H](C)CO)C[C@@H](C)[C@@H](CN(C)CC2CCCCC2)O3)cc1	NOMO-1 viab 101 (no result: mut p53 react, ID4 binder)
CC(=O)C(C)Sc1ncnc2sc(-c3ccccc3)cc12 (stereo unspecified)	mut p53 react 72.6, STK33 inh inconclusive
COc1ccc(S(=O)(=O)Nc2ccc3c(c2)C(=O)N([C@H](C)CO)C[C@H](C)[C@H](CN(C)C(=O)Nc2ccccc2)OCCCC[C@@H](C)O3)cc1	none (no result: mut p53 react, ID4 binder)
C[C@H]1CN([C@@H](C)CO)C(=O)Cc2cc(NC(=O)Nc3ccc(C(F)(F)F)cc3)ccc2O[C@H]1CN(C)Cc1ccc(Oc2ccccc2)cc1	none (no result: mut p53 react, ID4 binder)
COc1ccc(OC(C)c2nc(-c3cccnc3)no2)cc1 (stereo unspecified)	none
C[C@@H]1CCCCO[C@@H](CN(C)S(=O)(=O)c2ccc(Cl)cc2)[C@@H](C)CN([C@H](C)CO)C(=O)c2cc(NS(=O)(=O)c3ccc(Cl)cc3)ccc2O1	NOMO-1 viab 91 (no result: mut p53 react, ID4 binder)
N#C/C(=C/c1ccc(O)c(O)c1)C(=O)Nc1ccccc1	mut p53 react inconclusive (no result: NOMO-1 viab, STK33 inh)
O=C1NC(=O)C(=Cc2ccc(-c3ccccc3)o2)C(=O)N1	NOMO-1 viab 125.9 (no result: mut p53 react, STK33 inh, ID4 binder)
C[C@@H]1CCCCO[C@H](CN(C)Cc2ccc(C(=O)Nc3ccccc3N)cc2)[C@@H](C)CN([C@H](C)CO)C(=O)c2cc(NS(=O)(=O)c3ccc(Cl)cc3)ccc2O1	NOMO-1 viab 127 (no result: mut p53 react, STK33 inh, ID4 binder)
COC(=O)c1ccc(NC(=O)CCn2nc(-c3ccccc3)c3ccccc3c2=O)cc1	none
C[C@H]1CN([C@@H](C)CO)C(=O)c2cccc(NC(=O)Nc3cccc4ccccc34)c2O[C@H]1CN(C)C(=O)Nc1ccc(F)cc1	NOMO-1 viab 87 (no result: STK33 inh)
C[C@H]1CN([C@@H](C)CO)C(=O)c2cc(NC(=O)C3CC3)ccc2O[C@@H]1CN(C)C(=O)Nc1cccc2ccccc12	none
C[C@H]1CN([C@@H](C)CO)C(=O)Cc2cc(NS(C)(=O)=O)ccc2O[C@@H]1CN(C)Cc1ccc(Cl)c(Cl)c1	NOMO-1 viab 97.8 (no result: mut p53 react, ID4 binder)
O=C1Oc2cc(O)cc(O)c2[C@@H](c2ccc(O)cc2)[C@H]1[C@H]1C(=O)Oc2cc(O)cc(O)c2[C@H]1c1ccc(O)cc1	STK33 inh 28 (no result: ID4 binder)
C[C@H](CO)N1C[C@H](C)[C@@H](CN(C)Cc2ccc(C(=O)O)cc2)Oc2ccc(NC(=O)Nc3ccc(C(F)(F)F)cc3)cc2C1=O	none (no result: mut p53 react, STK33 inh, ID4 binder)
C[C@@H]1CN([C@H](C)CO)C(=O)Cc2cc(NC(=O)Nc3ccc(C(F)(F)F)cc3)ccc2O[C@@H]1CN(C)Cc1ccc(C(=O)Nc2ccccc2N)cc1	NOMO-1 viab 138.3 (no result: mut p53 react, STK33 inh, ID4 binder)
C[C@@H]1CCCCO[C@@H](CN(C)Cc2ccc(Cl)c(Cl)c2)[C@@H](C)CN([C@H](C)CO)C(=O)c2cc(NS(=O)(=O)c3cccs3)ccc2O1	NOMO-1 viab 118 (no result: mut p53 react, ID4 binder)
COc1ccc(S(=O)(=O)N(C)C[C@H]2Oc3c(NC(=O)Nc4ccc(C(F)(F)F)cc4)cccc3C(=O)N([C@@H](C)CO)C[C@H]2C)cc1	NOMO-1 viab 121 (no result: mut p53 react, STK33 inh, ID4 binder)
C[C@@H]1CCCCO[C@H](CN(C)C(=O)Nc2cccc3ccccc23)[C@@H](C)CN([C@H](C)CO)C(=O)c2cc(NS(=O)(=O)c3ccc(F)cc3)ccc2O1	NOMO-1 viab 94 (no result: mut p53 react, ID4 binder)
Cc1ccc(Cl)c(OCC(O)Cn2cnc3ccccc32)c1 (stereo unspecified)	mut p53 react inconclusive
C[C@@H]1CCCCO[C@@H](CN(C)Cc2ccc(Cl)c(Cl)c2)[C@@H](C)CN([C@H](C)CO)C(=O)c2cc(NS(=O)(=O)c3ccc(F)cc3)ccc2O1	NOMO-1 viab 99 (no result: mut p53 react, ID4 binder)
O=C(C[C@@H]1CC[C@@H](NC(=O)CCN2CCCCC2)[C@H](CO)O1)Nc1nccs1	none (no result: NOMO-1 viab, mut p53 react, STK33 inh)
C=C(CO)C(=O)O[C@H]1C[C@H]2C(=C)C[C@H](OC(=O)C(=C)CO)[C@H]3C(=C)C(=O)O[C@@H]3[C@H]2C1=C	NOMO-1 viab 117 (no result: mut p53 react, ID4 binder)
CNC[C@@H]1OCCCC[C@@H](C)Oc2ccc(NS(=O)(=O)c3cn(C)cn3)cc2C(=O)N([C@H](C)CO)C[C@@H]1C	none (no result: mut p53 react, ID4 binder)
C#C[C@]1(O)CCC2C3CCc4cc(O)ccc4C3CC[C@@]21C (stereo partly specified)	NOMO-1 viab 106.9 (no result: mut p53 react, ID4 binder)
C[C@H](CO)N1C[C@H](C)[C@H](CN(C)Cc2ccc(Oc3ccccc3)cc2)Oc2ccc(NC(=O)Cc3cn(C)c4ccccc34)cc2C1=O	none (no result: mut p53 react, STK33 inh, ID4 binder)
C[C@@H]1CCCCO[C@@H](CN(C)S(=O)(=O)c2ccc(Cl)cc2)[C@@H](C)CN([C@H](C)CO)C(=O)c2cc(NS(=O)(=O)c3ccc(F)cc3)ccc2O1	NOMO-1 viab 103 (no result: mut p53 react, ID4 binder)
C[C@@H]1CN([C@@H](C)CO)C(=O)c2cccc(NC(=O)C3CC3)c2O[C@H]1CN(C)Cc1ccc(Oc2ccccc2)cc1	NOMO-1 viab 100 (no result: mut p53 react, STK33 inh, ID4 binder)
CS(=O)(=O)N(CC(=O)Nc1ccc(F)cc1F)c1ccc2c(c1)OCCO2	none
COc1ccc(NC(=O)Nc2ccc3c(c2)C(=O)N([C@H](C)CO)C[C@H](C)[C@H](CN(C)Cc2ccc4c(c2)OCO4)O3)cc1	NOMO-1 viab 97 (no result: mut p53 react, STK33 inh, ID4 binder)
CC(C)NC(=O)Nc1ccc2c(c1)CC(=O)N([C@@H](C)CO)C[C@H](C)[C@H](CN(C)Cc1ccc(C(=O)O)cc1)O2	none (no result: mut p53 react, ID4 binder)
O=C1C=CC(=C(c2ccc(O)cc2)c2ccc(O)cc2)C=C1	NOMO-1 viab 108.4 (no result: mut p53 react, ID4 binder)
C[C@@H]1CN([C@H](C)CO)C(=O)c2cc(NC(=O)Nc3ccc(F)cc3)ccc2O[C@H]1CN(C)Cc1ccc(Oc2ccccc2)cc1	none (no result: mut p53 react, ID4 binder)
CS/C(Nc1cccc(Cl)c1Cl)=C(/C#N)C(=O)c1cccs1	NOMO-1 viab 94 (no result: mut p53 react, STK33 inh, ID4 binder)
C[C@H]1CN([C@@H](C)CO)C(=O)c2cc(NC(=O)Cc3ccccc3)ccc2O[C@H]1CN(C)Cc1ccccc1	none (no result: mut p53 react, ID4 binder)
C[C@@H]1CN([C@H](C)CO)C(=O)c2cccc(NC(=O)NC3CCCCC3)c2O[C@@H]1CN(C)Cc1ccc(Cl)c(Cl)c1	none (no result: mut p53 react, STK33 inh, ID4 binder)
COc1ccc(NC(=O)COc2ccc(Br)cc2Cl)c([N+](=O)[O-])c1	none
CO[C@H]1C[C@@H]2CC[C@@H](C)[C@@](O)(O2)C(=O)C(=O)N2CCCC[C@H]2C(=O)O[C@H]([C@H](C)C[C@@H]2CC[C@@H](O)[C@H](OC)C2)CC(=O)[C@H](C)/C=C(\C)[C@@H](O)[C@@H](OC)C(=O)[C@H](C)C[C@H](C)/C=C/C=C/C=C\1C	NOMO-1 viab 131 (no result: ID4 binder)
Cc1ccc(-c2cnc3c(c2)C(=O)N([C@@H](C)CO)C[C@@H](C)[C@H](CN(C)C(=O)c2ccc(F)cc2)O3)cc1	none (no result: NOMO-1 viab, STK33 inh)
COC(=O)CCCC(=O)Nc1ccc([N+](=O)[O-])cc1	none
C[C@H]1CN([C@@H](C)CO)C(=O)Cc2cc(NS(=O)(=O)c3ccc(F)cc3)ccc2O[C@H]1CN(C)Cc1ccccc1	none (no result: mut p53 react, ID4 binder)
CC(C)NC(=O)Nc1ccc2c(c1)C(=O)N([C@H](C)CO)C[C@H](C)[C@H](CN(C)C(=O)NC1CCCCC1)OCCCC[C@@H](C)O2	none (no result: mut p53 react, ID4 binder)
